Source: PubChem BioAssay AID449762 (Southern Research Specialized Biocontainment Screening …, 2010)
About 1,900 (0.58%) of roughly 330,000 compounds were called active. About 4% were inconclusive and are not listed. No stated cut-off is given here; in the data, inconclusive means inhibition above about 70% without an active follow-up result; inactive means below that. Only a sample is shown. Measured potencies and affinities stand elsewhere.

Test: M. tuberculosis growth inhibition, HTS (AID 449762);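 further: bacterial growth assessed after seven days of incubation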
Conditions: M. tuberculosis H37Rv growth inhibition, 7H9 media; at 25 µM; active compounds read high
In the case of `O=C(CSc1nc2ccccc2nc1N1CCCCC1)N1CCN(c2ccccc2)CC1`, the inhibition is reported as -7.86% (inactive).
For `Cc1ccc(C)n1CCN1CCN(C(=O)CSc2nc3ccccc3nc2N2CCOCC2)CC1`, the inhibition was 5.46% (inactive).
In the case of `COc1ccc2[nH]c(=O)c(CN(CC3CCCO3)S(=O)(=O)c3ccccc3)cc2c1` (stereo not given), the inhibition is reported as 2.57% (inactive).
With `Cc1ccccc1OCC(=O)NNC(=O)C1CCCCC1C(=O)O` (stereo not given) the inhibition was 2.25% (inactive).
In the case of `Cc1ccc(C)c(N(C(=O)c2nsc(Cl)c2Cl)C(C(=O)NC2CCCC2)c2ccc(O)cc2)c1` (stereo not given), the inhibition is reported as -2.81% (inactive).
With `Cc1cccc(N(C(=O)c2nsc(Cl)c2Cl)C(C(=O)NC2CCCC2)c2ccc(O)cc2)c1` (stereo not given) the inhibition was -12.7% (inactive).
For `C=CCc1c(C)nn(CC(=O)O)c1-c1ccccc1`, the inhibition was -6.59% (inactive).
For `COc1ccc(S(=O)(=O)N2CCC(C(=O)NC(c3nc4ccccc4[nH]3)C(C)C)CC2)cc1` (stereo not given), the inhibition was -6.28% (inactive).
For `O=C(Nc1cc(S(=O)(=O)N2CCOCC2)ccc1N1CCCC1)C1COc2ccccc2O1` (stereo not given), the inhibition was -4.41% (inactive).
In the case of `COC(=O)/C(=C1/Oc2ccc(C(C)(C)C)cc2S1)C(F)(F)F`, the inhibition is reported as -1.9% (inactive).
In the case of `COC(=O)/C(=C1/Oc2ccc(C)cc2S1)C(F)(F)F`, the inhibition is reported as 4.4% (inactive).
For `O=S(=O)(c1ccc(Cl)c(NC(=S)Nc2cccc(O)c2)c1)N1CCOCC1`, the inhibition was 1.85% (inactive).
For `CC12CCC(=O)N1C(C(=O)N1CCN(S(=O)(=O)c3cccc(C(F)(F)F)c3)CC1)CS2` (stereo not given), the inhibition was 2.29% (inactive).
In the case of `O=C(Nc1nc2ccc(Cl)cc2s1)C1CC1`, the inhibition is reported as 7.91% (inactive).
For `CC1CC1C(=O)Nc1nc2ccc(Cl)cc2s1` (stereo not given), the inhibition was 16.9% (inactive).
With `O=C(Cc1nnc(NC(=O)Nc2ccc(F)cc2)s1)NCc1ccccc1` the inhibition was -2.08% (inactive).
For `COc1ccc(N2C(=O)CCC2=O)cc1`, the inhibition was -16.1% (inactive).
In the case of `CCOc1ccc(C(=O)NNC(=O)CN2C(=O)C3CC=CCC3C2=O)cc1OC` (stereo not given), the inhibition is reported as 3.32% (inactive).
With `CN(C(=O)COC(=O)c1ccc(Cl)cc1N)C1CCCCC1` the inhibition was -0.1% (inactive).
For `CCN(C(=O)COC(=O)CNC(=O)c1sc2ccccc2c1Cl)C1CCCCC1`, the inhibition was 39.4% (inactive).
For `CN(C(=O)COC(=O)c1cc(NS(=O)(=O)c2cc([N+](=O)[O-])ccc2Cl)ccc1O)C1CCCCC1`, the inhibition was 0.85% (inactive).
With `CC1CCCC(NC(=O)COC(=O)c2sc3ccccc3c2Cl)C1C` (stereo not given) the inhibition was -11.1% (inactive).
In the case of `C=CCn1c(N)c(C(=O)N2CCOCC2)sc1=S`, the inhibition is reported as -5.77% (inactive).
In the case of `c1ccc(CCNc2ncnc3sccc23)nc1`, the inhibition is reported as -8.28% (inactive).
For `Cc1ccc(N2CC(C(=O)Nc3cccc(C(=O)NC4CC4)c3)CC2=O)cc1` (stereo not given), the inhibition was -1.62% (inactive).
